Screening results deposited in PubChem by several laboratories.
Only some compounds are listed: those with a hit (about 1.8% of all), similar ones and a draw of the others.
EBV gp42 block: Epstein-Barr virus gp42 inhibitors, primary screen, biochemical, uHTS, fluorescence polarization | 220,000 tested, 0.42% active | Glycoprotein 42 (Epstein-Barr virus (strain AG876)), Q1HVG2 | AID 1085, 2008 | inhibition, % (tested at 21.74 µM) | Fluorescence polarization binding assay, mP read-out; in the data active = inhibition above about 50%
Target sequence (Q1HVG2 whole entry, looked up): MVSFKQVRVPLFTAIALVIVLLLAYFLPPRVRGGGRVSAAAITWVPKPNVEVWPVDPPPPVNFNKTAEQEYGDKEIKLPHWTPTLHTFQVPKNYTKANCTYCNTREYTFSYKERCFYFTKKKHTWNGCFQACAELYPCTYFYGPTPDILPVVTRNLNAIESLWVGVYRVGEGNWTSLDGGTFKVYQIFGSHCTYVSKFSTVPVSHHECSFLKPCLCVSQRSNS
eIF4H inh: human eIF4H binding inhibitors, primary screen, translation initiation inhibitor project, biochemical, uHTS, fluorescence polarization; Eukaryotic translation initiation factor 4H (Homo sapiens), Q15056; eIF4H fluorescence polarization binding assay; inhibition, % at 35 µM; 290,000 tested, 0.94% active;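 note: calls also rest on retests at 20 µM and on dose response follow-up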
PABP polyA inh: PABP poly(A) RNA binding inhibitors, primary screen, biochemical, fluorescence polarization, uHTS. Polyadenylate-binding protein 1 (Homo sapiens), P11940. calls only at 35 µM. 290,000 tested, 1% active;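 note: calls also rest on retests at 20 µM and on dose response follow-up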
PABP1 MLLE inh: inhibitors of PABP1 MLLE–PAM2 peptide binding, primary screen, biochemical, fluorescence polarization, FITC-PAM2, GST-MLLE. Polyadenylate-binding protein 1 (Homo sapiens), P11940. inhibition, % at 20 µM. 360,000 tested, 0.36% active. AID 588489, 2011; in the data active = inhibition above about 35%, passing the limit was not always enough;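 note: plate controls were DMSO wells with GST-MLLE for no effect and wells lacking GST-MLLE protein for full effect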
MEX-5 binding: MEX-5 zinc finger RNA-binding disruptors – biochemical, C. elegans, fluorescence polarization, MLPCN library, primary screen; Zinc finger protein mex-5 (Caenorhabditis elegans), Q9XUB2; MEX-5/FITC-TCR2 RNA binding; stronger effect = lower value; activity score (negative = inhibition of binding), % at 10 µM; 300,000 tested, 0.38% active; AID 1832, 2009;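 active = inhibition past about -25% in most replicates, and total fluorescence under double the plate's negative control median, limit read from the data; inconclusive = replicates evenly split on the limit, or fluorescence at least double controls; inactive = too little inhibition in most replicates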;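 note: 0% = DMSO and -100% = 5 µM competing unlabeled TCR2 RNA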
Active calls of the source: *; i = inactive; ? = inconclusive; nt = not tested or not shown; + = active, no number. Unless noted, the rule behind the calls is not given here.

SMILES	EBV gp42 block	eIF4H inh	PABP polyA inh	PABP1 MLLE inh	MEX-5 binding
O=C(Nc1nc(=O)c2ccccc2s1)c1ccc(Cl)cc1	-5	1	i	9	1
Brc1ccc(-c2nn3c(-c4ccco4)nnc3s2)o1	-6	66*	+	18	-7
Nc1ccc2c3c(cccc13)-c1ccccc1-2	nt	nt	nt	i	nt
CC(=O)c1c(C)[nH]c(C(=O)OCC(=O)Nc2ccc([N+](=O)[O-])cc2Cl)c1C	-9	-1	+	2	0
CCOc1ccc(NC(=S)NC(=O)c2c(Cl)c(C)nn2C)c([N+](=O)[O-])c1	-9	2	i	40*	-2
COc1ccc(C2CC(=O)N3CN(c4ccccc4F)CSC3=C2C#N)cc1OC (stereo not drawn)	-3	14	i	-17	3
CC(C)(C)c1ccc(C(=O)N2[C@H](COCc3ccccc3)C=CS2(=O)=O)cc1	nt	nt	nt	14	nt
C[C@@H]1CN([C@H](C)CO)C(=O)CCCn2cc(nn2)CO[C@H]1CN(C)S(=O)(=O)c1ccc(-c2ccccc2)cc1	nt	nt	nt	-4	nt
Cc1ccc(NC(=O)CN2C(=O)S/C(=C\c3ccc(-c4cccc(C(=O)O)c4C)o3)C2=O)cc1	-38	74*	+	nt	-15
Cn1c2ccccc2c2ccc3c(c21)C(=O)C=CC3=O	nt	nt	nt	31	nt
CC1(C(=O)Nc2cccc(C#N)c2)CCN1C(=O)c1ccccc1CCc1ccccc1 (stereo not drawn)	nt	nt	nt	-3	nt
O=C(O)c1cccc(-n2cccc2/C=C2/SC(=O)N(CC(=O)N3CCCC3)C2=O)c1	nt	90*	+	2	-4
CNc1cc(-c2ccc(CC#N)cc2)ncn1	nt	nt	nt	4	nt
CSc1cccc(NC(=O)/C=C/c2ccco2)c1	10	57*	+	-3	-2
CN1OC[C@@H]2CN(Cc3ccccc3)[C@H](c3ccc(-n4ccnc4)cc3)C[C@@H]21	nt	nt	nt	4	nt
CC1CN(C2=Nc3cccc4cccc2c34)CC(C)O1 (stereo not drawn)	35	66	+	29	-19
CC(=O)c1c(C(C)=O)c(C)n(-c2cccc3cccnc23)c1C	-12	101	+	24	-2
CCCCn1nnnc1C(c1ccccc1OC(F)(F)F)N1CCN(C/C=C/c2ccccc2)CC1 (stereo not drawn)	nt	nt	nt	17	nt
COc1cc2c(cc1OC)C(CNC(=O)C=Cc1ccccc1)C2 (stereo not drawn)	nt	nt	nt	-2	nt
Cc1cc(OCC(=O)OCC(=O)N2CCCc3ccccc32)ccc1Cl	nt	nt	nt	-7	nt
CCCCOC(=O)Nc1ccc(S(=O)(=O)Nc2ccc([N+](=O)[O-])cc2)cc1	-9	90	+	-3	3
COc1cc(C(=O)NC2CC(C)CC(C)(C)C2)cc(OC)c1OC (stereo not drawn)	nt	nt	nt	2	nt
CN(C)C=NC(=O)c1cn(-c2ccc(F)cc2)c(=O)c2ccccc12	-9	9.9*	i	7	2
Cc1cccc(-c2cc(NCCc3cccnc3)n3nccc3n2)c1	nt	nt	nt	-1	nt
O=C(O)c1ccc(-c2ccc(/C=C3\NC(=O)N(Cc4ccc(Cl)cc4)C3=O)o2)cc1	7	73*	+	-7	nt
SMILES	EBV gp42 block	eIF4H inh	PABP polyA inh	PABP1 MLLE inh	MEX-5 binding
O=C1C(Cl)=C(N2CCN(Cc3ccccc3)CC2)C(=O)N1c1ccccc1	-9	?	+	21	-2
CC(C)(C)c1ccc(C(=O)NCCCNC(=O)c2ccco2)cc1	nt	-5	i	4	-1
O=[N+]([O-])c1cc2c(cc1/C=N/n1c(-c3ccccc3)n[nH]c1=S)OCO2	-23	59*	i	-5	0
CC1(Cc2ccc(OC(F)(F)F)cc2)C(=O)Nc2ccc(S(=O)(=O)NC3CCCCC3)cc21 (stereo not drawn)	nt	nt	nt	0	nt
O=C1NC(=S)S/C1=C\C=C\c1ccc([N+](=O)[O-])o1	20	95*	+	3	nt
C#Cc1cccc(Nc2nc(NCc3ccccc3)nc3ccsc23)c1	nt	nt	nt	8	nt
Cc1ccc(OCC(O)CN2CC3(C)CC2CC(C)(C)C3)cc1 (stereo not drawn)	-12	13*	+	4	-2
Cc1cccc(NC(=S)NC(=O)/C=C/c2ccco2)n1	-10	56*	+	11	-3
CCC[N+]1(CC#CC(O)(c2ccccc2)C2CCCCC2)CCCCC1 (stereo not drawn)	-30	6	i	-13	-1
CCOC1=C2[C@H](c3ccc(CC)cc3)N(S(=O)(=O)c3ccc(C)cc3)C[C@H]2C(C#N)(C#N)C(C#N)(C#N)C1	nt	nt	nt	23	nt
COc1ccc(Nc2nc3[nH]c(=O)cc(O)c3s2)cc1	7	56*	i	-19	3
Oc1ccc(Nc2nc(-c3ccc4ccccc4c3)cs2)cc1	-4	0	i	-4	-1
C(=C\c1ccccc1)/CN1CCN(C(c2ccccc2)c2nnnn2Cc2ccccc2)CC1 (stereo not drawn)	nt	nt	nt	0	nt
COc1ccc(-c2csc(NC(=S)NC(=O)/C=C/c3ccco3)n2)cc1OC	2	89*	+	25	2
COc1ccc(-n2nc3c(=O)[nH][nH]c3cc2=O)cc1	-17	90	i	3	-79*
CCn1c(C)c(CS(=O)(=O)c2ccccc2)[nH]c1=O	-8	0	i	38*	-3
Cc1cccc(C(=O)Oc2ccc(/C=N/NC(=O)c3cc(O)cc(O)c3)cc2)c1	nt	99*	+	1	0
OC[C@@H]1CN(Cc2ccc(Cl)cc2)C[C@H](n2cnc3c(NCc4ccc(F)cc4)ncnc32)O1	nt	nt	nt	3	nt
Cc1cccnc1NC(=O)CNC(=O)C1CCCCC1	nt	nt	nt	-10	nt
Cc1cc(/C=C2/C(=O)NN(c3ccccc3)C2=O)c(C)n1-c1cccc(O)c1	5	62*	i	-7	1
COc1ccc(-n2c(C)cc(/C=C3\SC(=S)N(Cc4ccco4)C3=O)c2C)cc1	80*	36	i	-127	-28*
NNC(=O)c1snnc1-c1ccccc1	-24	-11	i	-33	-1
O=C(NCc1ccc(F)cc1)N1[C@H]2CC[C@@H]1C=C(c1ccc(F)cc1OCc1ccccc1)C2	nt	nt	nt	0	nt
NS(=O)(=O)c1ccc(N=Nc2c(=O)[nH]n3c(=O)c4c([nH]c23)CCCC4)cc1	8	4	i	4	-83*
CCN1C(=O)/C(=C/c2ccc(OC)c(OC)c2)N=C1SCC(=O)NCc1ccco1	-10	12	i	38*	-1
O=C(O)C1Nc2c(cccc2C(F)(F)F)C2C=CCC12 (stereo not drawn)	nt	80*	+	nt	-29*
CC[n+]1ccccc1/C=C/Nc1ccccc1	-11	-2	+	-110	2
CCCCCn1nc(-c2ccccc2)c2nc3ccccc3nc21	161*	?	?	122	?
CCCC1C2CN(C(C)C)CC=C2C(C#N)=C(N)C1(C#N)C#N (stereo not drawn)	69*	?	?	124	-75*
